According to the supplement of paper PMC11732987, “Enantioselective OTUD7B fragment discovery through chemoproteomics screening and high-throughput optimisation” (Communications Chemistry, 2025):

Legend:
Test in all cases: log2 ratio of Biotin-Ahx-Ub-VS probe labelling (fragment/DMSO); higher = less target engagement (more negative = stronger competition), active = hit call of the paper (q ≤ 0.05, log2 ratio ≤ -1)
Conditions in all cases: compound concentration: 200 uM; treatment time: 3 h
USP19 = molecular target: T1, USP19 (UniProt O94966)
T1 sequence (whole entry): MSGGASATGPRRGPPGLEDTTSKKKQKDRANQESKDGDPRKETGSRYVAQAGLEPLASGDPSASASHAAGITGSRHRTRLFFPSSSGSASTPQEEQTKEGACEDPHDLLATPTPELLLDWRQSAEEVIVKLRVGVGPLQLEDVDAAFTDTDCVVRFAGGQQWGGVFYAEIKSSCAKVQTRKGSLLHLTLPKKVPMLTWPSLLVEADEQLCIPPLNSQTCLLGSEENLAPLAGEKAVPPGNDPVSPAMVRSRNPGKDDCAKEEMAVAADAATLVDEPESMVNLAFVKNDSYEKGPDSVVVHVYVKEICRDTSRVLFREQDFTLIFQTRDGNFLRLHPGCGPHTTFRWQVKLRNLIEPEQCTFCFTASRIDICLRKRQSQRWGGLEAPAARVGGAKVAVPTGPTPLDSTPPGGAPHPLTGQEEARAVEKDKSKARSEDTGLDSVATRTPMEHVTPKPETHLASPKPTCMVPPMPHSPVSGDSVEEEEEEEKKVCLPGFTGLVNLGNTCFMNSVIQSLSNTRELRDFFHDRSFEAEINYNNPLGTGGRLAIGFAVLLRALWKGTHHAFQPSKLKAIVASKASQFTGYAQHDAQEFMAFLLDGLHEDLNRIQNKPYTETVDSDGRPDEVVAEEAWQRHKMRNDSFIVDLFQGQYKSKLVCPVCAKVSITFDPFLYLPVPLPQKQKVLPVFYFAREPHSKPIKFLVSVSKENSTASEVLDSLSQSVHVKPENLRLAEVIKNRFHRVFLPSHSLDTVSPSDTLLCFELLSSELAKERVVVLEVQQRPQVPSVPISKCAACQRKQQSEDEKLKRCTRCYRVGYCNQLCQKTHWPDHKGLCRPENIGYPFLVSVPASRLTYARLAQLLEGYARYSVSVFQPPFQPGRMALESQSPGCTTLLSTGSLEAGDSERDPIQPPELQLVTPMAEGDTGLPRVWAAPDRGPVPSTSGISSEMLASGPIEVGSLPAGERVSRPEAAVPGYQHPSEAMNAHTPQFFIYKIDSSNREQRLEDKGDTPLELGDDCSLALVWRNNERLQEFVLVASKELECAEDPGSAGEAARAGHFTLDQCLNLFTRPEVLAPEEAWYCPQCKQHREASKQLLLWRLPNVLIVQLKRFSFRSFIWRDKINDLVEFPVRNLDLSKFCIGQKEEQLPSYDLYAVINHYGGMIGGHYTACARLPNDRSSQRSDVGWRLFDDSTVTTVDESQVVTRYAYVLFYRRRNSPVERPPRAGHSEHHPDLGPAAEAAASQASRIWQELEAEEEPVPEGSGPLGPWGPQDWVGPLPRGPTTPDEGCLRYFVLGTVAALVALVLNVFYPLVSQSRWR
Method in brief: (§1)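 Each value is an average log2 ratio of fragment to vehicle, tested by unpaired t-test. The underlying Spectronaut label-free quantities were global-median-normalised, and only proteins with ≥2 unique peptides were included. Triplicate HEK293T lysate samples (495 µg) were exposed to fragment at 200 µM or vehicle for 3 h, then to Biotin-Ahx-Ub-VS at 0.5 µM final for 1 h, before NeutrAvidin enrichment of labelled DUBs, LysC and trypsin digestion, and diaPASEF LC-MS/MS.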

USP22 = molecular target: T2, USP22 (UniProt Q9UPT9)
T2 sequence (whole entry): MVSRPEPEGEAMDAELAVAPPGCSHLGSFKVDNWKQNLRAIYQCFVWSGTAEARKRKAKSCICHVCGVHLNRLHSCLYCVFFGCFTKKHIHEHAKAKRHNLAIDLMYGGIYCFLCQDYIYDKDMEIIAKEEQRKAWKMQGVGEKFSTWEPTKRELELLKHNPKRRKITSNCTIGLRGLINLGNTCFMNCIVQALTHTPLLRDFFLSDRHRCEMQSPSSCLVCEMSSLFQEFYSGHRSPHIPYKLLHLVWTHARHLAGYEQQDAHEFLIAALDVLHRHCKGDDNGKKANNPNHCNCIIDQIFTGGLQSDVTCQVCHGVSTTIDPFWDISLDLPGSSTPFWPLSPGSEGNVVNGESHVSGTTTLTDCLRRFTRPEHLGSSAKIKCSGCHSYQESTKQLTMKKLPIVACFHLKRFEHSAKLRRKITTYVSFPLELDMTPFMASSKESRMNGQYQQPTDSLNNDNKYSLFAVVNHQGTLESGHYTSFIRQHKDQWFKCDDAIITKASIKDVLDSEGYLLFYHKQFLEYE
Method in brief: as §1

USP24 = USP24 (UniProt Q9UPU5)
Chain of USP24 (Q9UPU5 whole entry): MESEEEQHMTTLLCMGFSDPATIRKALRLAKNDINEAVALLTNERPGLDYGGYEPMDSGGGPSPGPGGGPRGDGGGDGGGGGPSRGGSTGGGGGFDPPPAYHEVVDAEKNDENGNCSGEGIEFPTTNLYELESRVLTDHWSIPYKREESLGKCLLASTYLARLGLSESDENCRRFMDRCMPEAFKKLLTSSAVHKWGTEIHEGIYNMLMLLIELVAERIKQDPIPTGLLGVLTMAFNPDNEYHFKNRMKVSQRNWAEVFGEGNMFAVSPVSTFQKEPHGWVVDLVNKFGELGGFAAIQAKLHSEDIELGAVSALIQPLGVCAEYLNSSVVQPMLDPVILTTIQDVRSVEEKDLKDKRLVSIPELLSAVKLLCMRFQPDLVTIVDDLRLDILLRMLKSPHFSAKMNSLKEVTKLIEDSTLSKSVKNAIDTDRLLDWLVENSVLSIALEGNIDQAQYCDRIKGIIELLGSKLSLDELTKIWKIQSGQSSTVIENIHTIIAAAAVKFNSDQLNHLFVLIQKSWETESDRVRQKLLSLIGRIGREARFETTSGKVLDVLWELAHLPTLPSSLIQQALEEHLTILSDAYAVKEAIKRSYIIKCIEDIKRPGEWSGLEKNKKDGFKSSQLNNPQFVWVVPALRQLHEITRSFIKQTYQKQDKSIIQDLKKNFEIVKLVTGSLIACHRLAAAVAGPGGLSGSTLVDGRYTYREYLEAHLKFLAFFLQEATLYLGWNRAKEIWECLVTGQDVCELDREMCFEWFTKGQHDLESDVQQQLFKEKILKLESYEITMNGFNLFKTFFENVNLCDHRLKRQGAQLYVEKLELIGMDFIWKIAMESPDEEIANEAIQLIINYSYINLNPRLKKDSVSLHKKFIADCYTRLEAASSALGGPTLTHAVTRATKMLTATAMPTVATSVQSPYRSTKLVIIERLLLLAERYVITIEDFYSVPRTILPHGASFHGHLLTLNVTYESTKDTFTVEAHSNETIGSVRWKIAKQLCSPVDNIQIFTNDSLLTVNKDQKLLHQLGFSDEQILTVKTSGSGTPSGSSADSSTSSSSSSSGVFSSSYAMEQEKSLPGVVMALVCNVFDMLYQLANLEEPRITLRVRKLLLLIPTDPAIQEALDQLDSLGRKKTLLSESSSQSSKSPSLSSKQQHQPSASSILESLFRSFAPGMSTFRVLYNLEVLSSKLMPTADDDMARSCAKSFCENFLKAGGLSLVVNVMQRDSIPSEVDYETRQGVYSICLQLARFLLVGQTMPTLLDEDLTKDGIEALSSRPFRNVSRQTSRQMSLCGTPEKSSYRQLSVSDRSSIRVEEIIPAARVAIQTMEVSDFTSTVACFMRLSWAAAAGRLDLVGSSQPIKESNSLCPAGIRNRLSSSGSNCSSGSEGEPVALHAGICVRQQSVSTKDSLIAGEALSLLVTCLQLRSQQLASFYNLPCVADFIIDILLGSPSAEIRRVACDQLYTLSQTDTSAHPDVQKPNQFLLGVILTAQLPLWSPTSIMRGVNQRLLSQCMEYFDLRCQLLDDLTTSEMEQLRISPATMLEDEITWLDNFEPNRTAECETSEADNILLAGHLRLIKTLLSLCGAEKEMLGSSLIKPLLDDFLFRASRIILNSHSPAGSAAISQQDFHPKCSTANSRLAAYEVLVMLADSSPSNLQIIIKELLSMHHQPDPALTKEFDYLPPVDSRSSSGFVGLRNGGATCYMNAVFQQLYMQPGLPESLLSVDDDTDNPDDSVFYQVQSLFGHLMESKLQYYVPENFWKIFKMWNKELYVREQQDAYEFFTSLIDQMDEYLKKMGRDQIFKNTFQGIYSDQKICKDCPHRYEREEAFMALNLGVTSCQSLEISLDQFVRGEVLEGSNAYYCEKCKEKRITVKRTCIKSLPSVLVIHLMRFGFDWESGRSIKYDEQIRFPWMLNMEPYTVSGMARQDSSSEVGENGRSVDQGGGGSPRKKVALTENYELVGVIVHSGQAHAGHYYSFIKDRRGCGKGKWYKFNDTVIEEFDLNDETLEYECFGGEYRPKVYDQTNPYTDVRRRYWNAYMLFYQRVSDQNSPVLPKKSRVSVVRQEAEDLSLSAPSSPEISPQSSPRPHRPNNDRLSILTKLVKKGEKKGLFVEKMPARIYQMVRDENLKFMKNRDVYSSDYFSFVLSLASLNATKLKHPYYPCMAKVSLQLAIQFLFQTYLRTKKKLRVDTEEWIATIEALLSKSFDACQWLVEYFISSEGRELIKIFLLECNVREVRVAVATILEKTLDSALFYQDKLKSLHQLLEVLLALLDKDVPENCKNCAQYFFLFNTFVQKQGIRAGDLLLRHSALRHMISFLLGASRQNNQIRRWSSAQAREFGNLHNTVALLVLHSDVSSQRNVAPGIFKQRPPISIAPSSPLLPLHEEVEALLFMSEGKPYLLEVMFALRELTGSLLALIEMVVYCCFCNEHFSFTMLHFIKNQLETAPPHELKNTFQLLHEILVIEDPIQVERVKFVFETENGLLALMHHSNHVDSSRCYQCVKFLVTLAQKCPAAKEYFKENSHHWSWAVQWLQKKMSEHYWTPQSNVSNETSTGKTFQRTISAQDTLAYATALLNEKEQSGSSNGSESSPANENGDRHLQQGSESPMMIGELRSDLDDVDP
Method in brief: as §1

USP25 = molecular target: T3, USP25 (UniProt Q9UHP3)
T3 sequence (whole entry): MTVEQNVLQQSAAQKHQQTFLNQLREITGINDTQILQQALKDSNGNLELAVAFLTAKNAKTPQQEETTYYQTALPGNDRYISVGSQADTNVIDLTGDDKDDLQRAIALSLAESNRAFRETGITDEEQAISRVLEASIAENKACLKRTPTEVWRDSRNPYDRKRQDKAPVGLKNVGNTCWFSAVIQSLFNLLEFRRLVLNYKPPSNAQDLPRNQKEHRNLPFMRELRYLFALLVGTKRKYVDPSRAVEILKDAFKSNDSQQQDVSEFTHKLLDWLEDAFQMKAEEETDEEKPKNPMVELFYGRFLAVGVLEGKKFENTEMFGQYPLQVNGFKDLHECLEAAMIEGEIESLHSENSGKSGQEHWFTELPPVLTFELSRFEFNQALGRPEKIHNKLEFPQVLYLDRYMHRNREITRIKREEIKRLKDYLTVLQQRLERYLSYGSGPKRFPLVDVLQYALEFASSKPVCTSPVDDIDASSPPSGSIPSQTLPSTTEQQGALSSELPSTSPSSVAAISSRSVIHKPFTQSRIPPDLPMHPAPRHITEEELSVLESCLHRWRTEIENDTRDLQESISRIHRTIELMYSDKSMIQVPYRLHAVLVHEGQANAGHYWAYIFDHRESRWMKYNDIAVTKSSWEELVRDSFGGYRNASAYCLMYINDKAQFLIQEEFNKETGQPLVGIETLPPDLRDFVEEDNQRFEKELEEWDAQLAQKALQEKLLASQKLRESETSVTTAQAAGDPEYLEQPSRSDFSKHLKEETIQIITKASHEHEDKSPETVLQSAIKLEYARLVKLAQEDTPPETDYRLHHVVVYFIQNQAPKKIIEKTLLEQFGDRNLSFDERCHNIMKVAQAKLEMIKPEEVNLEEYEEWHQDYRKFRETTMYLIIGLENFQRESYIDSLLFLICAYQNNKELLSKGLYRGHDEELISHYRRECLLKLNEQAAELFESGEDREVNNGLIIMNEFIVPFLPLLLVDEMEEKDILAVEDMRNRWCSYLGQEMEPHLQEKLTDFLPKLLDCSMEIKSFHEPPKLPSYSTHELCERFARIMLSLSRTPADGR
Method in brief: as §1

USP28 = molecular target: T4, USP28 (UniProt Q96RU2)
T4 sequence (whole entry): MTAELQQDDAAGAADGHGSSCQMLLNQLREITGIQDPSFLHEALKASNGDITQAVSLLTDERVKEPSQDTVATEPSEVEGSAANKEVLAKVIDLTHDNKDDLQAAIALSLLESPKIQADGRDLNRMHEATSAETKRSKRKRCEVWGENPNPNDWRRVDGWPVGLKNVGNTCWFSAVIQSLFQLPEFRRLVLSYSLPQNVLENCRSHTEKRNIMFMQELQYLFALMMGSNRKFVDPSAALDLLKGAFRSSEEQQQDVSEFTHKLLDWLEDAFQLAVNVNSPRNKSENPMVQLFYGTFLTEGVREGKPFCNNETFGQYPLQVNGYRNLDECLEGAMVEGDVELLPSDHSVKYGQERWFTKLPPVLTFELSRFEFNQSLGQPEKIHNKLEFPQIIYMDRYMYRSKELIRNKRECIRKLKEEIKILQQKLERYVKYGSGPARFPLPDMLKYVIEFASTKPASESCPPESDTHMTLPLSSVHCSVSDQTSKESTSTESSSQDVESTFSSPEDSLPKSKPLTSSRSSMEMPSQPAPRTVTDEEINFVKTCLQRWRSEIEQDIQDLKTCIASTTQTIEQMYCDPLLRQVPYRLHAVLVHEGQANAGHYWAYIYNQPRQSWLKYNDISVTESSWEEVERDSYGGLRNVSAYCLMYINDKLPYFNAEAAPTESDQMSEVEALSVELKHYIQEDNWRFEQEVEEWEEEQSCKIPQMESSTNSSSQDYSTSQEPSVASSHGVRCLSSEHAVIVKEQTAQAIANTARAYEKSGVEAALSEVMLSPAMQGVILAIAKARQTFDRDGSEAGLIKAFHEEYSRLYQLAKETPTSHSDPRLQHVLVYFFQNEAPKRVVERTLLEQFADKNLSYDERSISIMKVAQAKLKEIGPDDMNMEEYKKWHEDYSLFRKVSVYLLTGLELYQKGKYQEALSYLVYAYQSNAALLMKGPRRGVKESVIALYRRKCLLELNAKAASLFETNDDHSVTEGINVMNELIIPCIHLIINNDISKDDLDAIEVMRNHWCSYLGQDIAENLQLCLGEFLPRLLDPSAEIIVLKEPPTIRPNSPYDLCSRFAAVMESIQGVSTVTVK
Method in brief: as §1

Measured: log2 ratio of Biotin-Ahx-Ub-VS probe labelling

O=C(CCl)N1CC2(CCOCC2)C1
inactive: USP19 -0.144 | USP22 0.0357 | USP24 -0.194 | USP25 -0.275 | USP28 -0.375
